Drawing on PubChem BioAssay (NCATS), this text covers Potency, outcome and max response for 16 compounds.

Each structure is given as a SMILES string. Results filed as inconclusive are left out. Unmarked numbers belong to inactive results. The source made the active and inactive calls. Unless noted, the call rests on the fitted dose curve; in most records, active means well fitted curve in the direction sought with a large enough effect; inconclusive means small, poorly fitted or top-dose-only effect, or another doubt; inactive means no such curve, though single readings can be large; an effect the other way counts as inactive or inconclusive. Where a SMILES comes first, the peptide text is derived from it. [ ]: non-standard residue; d: D form. The star is where a group is joined. Dolaproine = CO[C@@H]([C@@H]1CCCN1)[C@@H](C)C(=O)O; Dil = CC[C@H](C)[C@H](NC)[C@@H](CC(=O)O)OC; Doe = c1ccc(C[C@H](N*)c2nccs2)cc1; Aib = CC(C)(N)C(=O)O

The nature of assay [1]: P-glycoprotein substrates identified in KB-8-5-11 adenocarcinoma cell line, qHTS therapeutic library screen (AID 1346987). Further: nearly all actives have a fitted effect of over 65% in size. Further: potency means the concentration at half of the fitted maximal effect. Summed up: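 Steps: plate 500 KB-8-5-11 cells/well in DMEM + 10% FCS (colchicine removed); pin compounds in dose-response; incubate 72 h, 37 degree C, 5% CO2; add CellTiter-Glo, 5 min; read luminescence.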
A short description of assay [2]: Primary qHTS for inhibitors of nuclear receptor binding SET domain protein 2 (NSD2) in an isogenic RCH-ACV NSD2 p.E1099K mutant (9B) (AID 1645876). Further: nearly all actives have a fitted effect of over 70% in size. Further: potency means the concentration at half of the fitted maximal effect.
Assay [3] is described as follows: Primary redox qHTS assay for identification of artifact compounds. (AID 1845223).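 Further: 0% = DMSO and 100% = reference compound.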 Summed up: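 Amplex Red (25 uM) and HRP (250 mU/mL) in HBSS, with compounds for 15 min, then 250 uM DTT for 30 min, room temperature, dark. Fluorescence 525/598 nm read; normalized to DMSO and 10 uM DA3003; Hill fit.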
The subject of assay [4] is HaCat. The assay can be described thus: Cytotoxic Profiling of Annotated Libraries Using Quantitative High-Throughput Screening (AID 1296008). Further: nearly all actives have a fitted effect of over 60% in size. Further: potency means the concentration at half of the fitted maximal effect. On max response: on the % scale 0 is the no-effect control and ±100 the full control effect. Conditions: Five cell lines viability, CellTiter-Glo ATP luminescence, 48-72 h; max response: stronger effect = lower value. Summed up: (§1)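 Cytotoxicity was measured as CellTiter-Glo ATP luminescence, read after 10 min at room temperature. Compound treatment of the cells lasted 48 or 72 hr at 37 degrees Celsius in a qHTS format.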

The test system of assay [5] is HACAT. The assay can be described thus: qHTS assay to identify novel small-molecules to repurpose for Merkel cell carcinoma treatment (AID 1296009). Further: nearly all actives have a fitted effect of over 60% in size. Conditions: MCC and control cell lines, CellTiter-Glo viability, 72 h; at 44.8 µM (top of the series) unless noted. Summed up: (§2)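 72 hr, 37 degree celsius; NPC 8-pt / MIPE 11-pt dose response; compound pinned in DMSO; CellTiter-Glo, 10 min RT, luminescence; normalized to no-cell and DMSO controls.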

Assay [6] has as its system HeLa. The assay can be described thus: Primary qHTS to identify gynecologic anti-cancer compounds using libraries of approved drugs and bioactive compounds (AID 1345084). Further: nearly all actives have a fitted effect of over 55% in size. Further: potency means the concentration at half of the fitted maximal effect. Conditions: Gynecologic cancer cell panel viability, ATPlite luminescence, 48 h; series mostly up to 57.5 µM. The method in brief: (§3)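 Measured: luminescence after ATPlite addition (15 min, RT). Exposure: 48 h, 37 C, 5% CO2.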

The target of assay [7] is Cytochrome P450 2D6 (Homo sapiens) (UniProt P10635). Description: Cytochrome P450 family 2 subfamily D member 6 (CYP2D6) small molecule antagonists: luciferase biochemical (cell-free) qHTS assay (AID 1645840; active means well fitted curve in the direction sought with a large enough effect in the repeat runs; an effect the other way counts as inactive or inconclusive; further: nearly all actives have a fitted effect of over 55% in size; further: potency means the concentration at half of the fitted maximal effect). The method in brief:
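P450-Glo luminescent screen: recombinant CYP2D6 enzyme–proluciferin substrate mix preincubated with compound 10 min at room temperature, then NADPH regeneration added for 1 h at room temperature. Detection reagent added for 20 min; luciferin light read as relative luminescence units.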

Assay [8] has as its target Cytochrome P450 2C9 (Homo sapiens) (UniProt P11712). Description: Cytochrome P450 family 2 subfamily C member 9 (CYP2C9) small molecule antagonists: luciferase biochemical (cell-free) qHTS assay (AID 1645842; active means well fitted curve in the direction sought with a large enough effect in the repeat runs; an effect the other way counts as inactive or inconclusive; further: nearly all actives have a fitted effect of over 55% in size; further: potency means the concentration at half of the fitted maximal effect). Summed up:
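Luminescence, after 20 min with luciferin detection reagent, reflected CYP2C9 turnover during a 1 h NADPH-driven reaction at 37C. Enzyme-substrate mix contained 0.4% bovine serum albumin and was preincubated with compound 10 min at room temperature.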

Assay [9] is described as follows: Primary qHTS for inhibitors of nuclear receptor binding SET domain protein 2 (NSD2) in an RCH-ACV wild type WT cells (2C) (AID 1645877). Further: nearly all actives have a fitted effect of over 70% in size. Further: potency means the concentration at half of the fitted maximal effect.
Assay [10] has as its system NIH3T3. The assay can be described thus: qHTS assay to identify novel small-molecules to repurpose for Merkel cell carcinoma treatment (AID 1296009). Further: nearly all actives have a fitted effect of over 60% in size. Conditions: MCC and control cell lines, CellTiter-Glo viability, 72 h; at 44.8 µM (top of the series) unless noted. The method in brief:
as §2

The test system of assay [11] is SKOV3. The assay can be described thus: Primary qHTS to identify gynecologic anti-cancer compounds using libraries of approved drugs and bioactive compounds (AID 1345084). Further: nearly all actives have a fitted effect of over 55% in size. Further: potency means the concentration at half of the fitted maximal effect. Conditions: Gynecologic cancer cell panel viability, ATPlite luminescence, 48 h; series mostly up to 57.5 µM. Summed up: as §3
For assay [12], the system named is CRL-7250. Description: qHTS assay to identify novel small-molecules to repurpose for Merkel cell carcinoma treatment (AID 1296009). Further: nearly all actives have a fitted effect of over 60% in size. Conditions: MCC and control cell lines, CellTiter-Glo viability, 72 h; series mostly up to 92 µM. The method in brief: as §2
The test system of assay [13] is HEK293. Description: Cytotoxic Profiling of Annotated Libraries Using Quantitative High-Throughput Screening (AID 1296008). Further: nearly all actives have a fitted effect of over 60% in size. Further: potency means the concentration at half of the fitted maximal effect. On max response: on the % scale 0 is the no-effect control and ±100 the full control effect. Conditions: Five cell lines viability, CellTiter-Glo ATP luminescence, 48-72 h; max response: stronger effect = lower value. The method in brief:
as §1

The subject of assay [14] is KB-3-1. The description is as above. Conditions: Five cell lines viability, CellTiter-Glo ATP luminescence, 48-72 h; max response: stronger effect = lower value. Summed up: as §1

Sequence of Cytochrome P450 2D6 (Homo sapiens) (P10635 whole entry, looked up): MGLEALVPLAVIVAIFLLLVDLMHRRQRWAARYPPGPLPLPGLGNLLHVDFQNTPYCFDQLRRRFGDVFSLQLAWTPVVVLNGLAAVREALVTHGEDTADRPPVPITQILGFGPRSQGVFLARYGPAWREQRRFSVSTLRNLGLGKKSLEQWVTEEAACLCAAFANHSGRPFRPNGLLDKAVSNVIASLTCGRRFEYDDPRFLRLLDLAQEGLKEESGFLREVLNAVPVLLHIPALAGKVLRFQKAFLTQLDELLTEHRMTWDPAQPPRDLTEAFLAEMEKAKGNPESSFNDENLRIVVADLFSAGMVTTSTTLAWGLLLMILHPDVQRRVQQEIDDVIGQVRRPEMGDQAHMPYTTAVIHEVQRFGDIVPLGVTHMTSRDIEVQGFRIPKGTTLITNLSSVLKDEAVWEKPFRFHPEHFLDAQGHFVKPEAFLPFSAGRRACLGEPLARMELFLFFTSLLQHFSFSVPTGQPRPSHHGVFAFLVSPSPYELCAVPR
Sequence of Cytochrome P450 2C9 (Homo sapiens) (P11712 whole entry, looked up): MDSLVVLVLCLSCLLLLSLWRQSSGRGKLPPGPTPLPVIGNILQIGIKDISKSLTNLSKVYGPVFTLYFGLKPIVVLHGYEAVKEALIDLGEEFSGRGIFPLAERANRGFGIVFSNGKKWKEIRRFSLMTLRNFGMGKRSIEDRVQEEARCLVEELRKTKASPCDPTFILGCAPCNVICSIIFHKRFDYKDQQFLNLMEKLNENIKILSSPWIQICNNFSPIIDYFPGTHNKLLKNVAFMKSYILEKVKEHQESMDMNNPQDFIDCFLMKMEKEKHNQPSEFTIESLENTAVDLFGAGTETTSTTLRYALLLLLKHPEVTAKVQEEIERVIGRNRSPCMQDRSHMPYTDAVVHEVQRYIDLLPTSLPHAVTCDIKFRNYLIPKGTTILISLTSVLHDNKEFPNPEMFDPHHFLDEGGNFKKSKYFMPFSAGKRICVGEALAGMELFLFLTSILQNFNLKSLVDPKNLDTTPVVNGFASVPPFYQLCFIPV

On to `CC1=CC2/C=C(\C)CCC(O)C(O)/C=C/C(=O)OC23C(=O)NC(CC(C)C)C3C1C` (configuration not stated), for which the Potency entry in assay [1], in [3] and in assay [6] was “inactive” in each case. For the same compound, the Potency in [2] is 8.93 µM (active). The result in assay [4] was inactive. The outcome in assay [5] is “inactive [at 17.4 µM]”.

On to `C[C@]12CC[C@H](O[C@@H]3O[C@H](CO)[C@@H](O)[C@H](O)[C@H]3O)CC1=CC[C@@H]1C2CC[C@]2(C)[C@@H](C3=CC(=O)OC3)CC[C@]12O` (some centres not stated), for which the Potency was 4.85 µM (active) in [1] and 2.42 µM (active) in assay [2]. Also, the Potency result in assay [3] is “inactive”.

For the compound `O=C1CN=C(c2ccccc2Cl)c2cc(Br)ccc2N1`, the Potency in assay [7] was 13.5 µM (active); in assay [8] it was 13.5 µM (active); in assay [2], 23 µM (active); in [9], 12.9 µM (active). Also, the Potency entry in assay [3] was “inactive”. The max response in [4] is -40.1%. Besides, in assay [10], the outcome was inactive.

`C/C=C(\C)C(O)C(C)/C=C(C)/C=C/C/C(C)=C/Cc1nc(OC)c(OC)c(O[C@@H]2O[C@@H](C)[C@H](O)[C@@H](O)[C@H]2O)c1C` (some centres not stated): the Potency entry in assay [1] and in [6] was “inactive” each time. Moreover, the Potency in [2] is 3.55 µM (active); in [9] it was 3.99 µM (active); in assay [11], 3.16 µM (active). Also, the call in [4] was inactive. Besides, the outcome in assay [5] was “inactive [at 17.4 µM]”.

With `CCOC(=O)Nc1ccc(NCc2c(C)cc(C)cc2C)cc1N`, the Potency was 2.13 µM (active) in assay [7], 18.3 µM (active) in assay [2] and 9.16 µM (active) in [9]. Moreover, the Potency result in [8], in assay [12], in [6] and in [11] was “inactive” each time.

`C#CC1(O)CCC2C3CCC4=CC(=O)CCC4=C3C=CC21C` (configuration not stated): the Potency in [1] is 2.91 µM (active). Moreover, the Potency entry in [3] and in assay [11] was “inactive” throughout. For the same compound, the compound was classed as inactive in [4] and in assay [5].

In the case of `CC[C@H](C)[C@@H]([C@@H](CC(=O)N1CCC[C@H]1[C@H](OC)[C@@H](C)C(=O)N[C@@H](Cc1ccccc1)c1nccs1)OC)N(C)C(=O)[C@@H](NC(=O)C(C)(C)N)C(C)C` (H-[Aib]V[Dil][Dolaproine]-Doe), the Potency in assay [1] was 0.146 µM (active). In addition, the Potency entry in assay [2], in assay [9] and in assay [11] was “inactive” in each case. Also, the max response in [13] is -94.9%. Further, the call in assay [4] and in assay [5] was inactive.

Consider `CC/C=C/C=C/C1(C)OC(OC)=C(C(=O)C2C(C)C(=O)c3cc(OC)c(O)c(O)c3C2(C)O)C1=O` (configuration not stated), for which the Potency in assay [9] is 7.09 µM (active). Also, the Potency entry in assay [3] and in assay [6] was “inactive” in each case.

Regarding `CO/C1=C\C(C)=C\[C@@H](C)[C@@H](O)[C@@H](C)C/C(C)=C/C=C/[C@H](OC)[C@@H]([C@@H](C)[C@@H](O)[C@H](C)[C@@]2(O)C[C@@H](O)[C@H](C)[C@@H](C(C)C)O2)OC1=O`, the Potency in assay [1] was 0.109 µM (active); in [2], 0.0483 µM (active); in assay [9], 0.0305 µM (active); in assay [14], 0.0611 µM (active); in [6], 0.126 µM (active). Moreover, the Potency result in assay [3] was “inactive”.

Take `CC[C@@H](C)[C@H]1C(=O)O[C@H](C(C)C)C(=O)N(C)[C@@H](C(C)C)C(=O)O[C@H](C(C)C)C(=O)N(C)[C@@H](C(C)C)C(=O)O[C@H](C(C)C)C(=O)N1C`: the figures for the Potency in [1] and in assay [2] were 4.32 µM (active) and 2.16 µM (active), respectively. Moreover, the Potency result in assay [3] is “inactive”.

In the case of `C[C@@H](CN1CCC2(CC1)C(=O)NCN2c1cccc(F)c1)NC(=O)c1ccc(Br)cc1`, the Potency in [7] was 4.77 µM (active); in [8], 9.52 µM (active); in assay [2], 11.5 µM (active). Also, the Potency result in assay [3], in assay [12] and in assay [6] was “inactive” each time.

On to `C=C1CC[C@H]2[C@@H](/C=C(\C)C(=O)[C@@]3(OC(C)=O)C[C@H](C)[C@H](OC(=O)c4ccccc4)[C@@H]3[C@H]1OC(C)=O)C2(C)C`, for which the Potency entry in [1], in assay [3], in assay [6] and in assay [11] was “inactive” each time. The max response in assay [4] was -1.11%.

Take `CO[C@@H]1[C@@H](O)[C@@H](O[C@H]2CC[C@]3(C=O)C4CC[C@]5(C)[C@@H](C6=CC(=O)OC6)CC[C@]5(O)[C@@H]4CC[C@H]3C2)O[C@@H](C)[C@H]1O[C@@H]1O[C@H](CO[C@@H]2O[C@H](CO)[C@@H](O)[C@H](O)[C@H]2O)[C@@H](O)[C@H](O)[C@H]1O` (some centres not stated): the results for the Potency in assay [1], in assay [2] and in [9] were 3.48 µM (active), 2.75 µM (active) and 3.46 µM (active), respectively. Moreover, the max response in [4] is -22.5%. The outcome in [10] is “inactive [at 9.27 µM]”.

`C[C@]12CC[C@H](O)CC1=CC[C@@H]1C2CC[C@]2(C)[C@@H](C3=CC(=O)OC3)CC[C@]12O` (some centres not stated): the Potency was 10.1 µM (active) in [1], 3.19 µM (active) in [2] and 4.5 µM (active) in assay [9]. The Potency result in assay [3] was “inactive”.

With `C[C@@H]1O[C@@H](O[C@H]2CC[C@@]3(C)C(CC[C@@H]4C3CC[C@]3(C)[C@@H](C5=CC(=O)OC5)CC[C@]43O)C2)[C@H](O)[C@H](O)[C@H]1O` (some centres not stated), the Potency in assay [1] was 0.709 µM (active); in assay [2], 0.2 µM (active); in assay [9] it was 0.632 µM (active); in [13], 0.632 µM (active); in assay [4] it was 2.82 µM (active); in assay [14], 0.796 µM (active). Also, the Potency in assay [6] and in [11] was 2 µM (active) in each case. Further, the Potency result in assay [3] is “inactive”.

For `CCCCn1cc(C(=O)c2cccc3ccccc23)c2ccccc21`, the Potency result in [1], in [7], in assay [8], in assay [2], in assay [9] and in assay [6] was “inactive” throughout. In addition, the Potency result in [11] was “inactive”. Moreover, the outcome in assay [4] and in assay [5] was inactive.
